Source: PubChem BioAssay (Tox21)
Records with an inconclusive call do not appear. A call without a number means that no potency is given here. Unmarked numbers belong to inactive results. Activity calls are given as the source filed them. Unless noted, calls come from the whole dose curve; as a rule, active = well fitted curve in the direction sought with a large enough effect in the repeat runs; inconclusive = weak or mixed curves; inactive = no such curve, though single readings can be large; an effect the other way counts as inactive or inconclusive.

Tests used:
[1] = molecular target: Peroxisome proliferator-activated receptor delta (Homo sapiens) (UniProt Q03181); test: qHTS assay to identify small molecule agonists of the peroxisome proliferator-activated receptor delta (PPARd) signaling pathway (AID 743212; calls by dose curve)
Peroxisome proliferator-activated receptor delta (Homo sapiens), sequence (Q03181 whole entry, looked up): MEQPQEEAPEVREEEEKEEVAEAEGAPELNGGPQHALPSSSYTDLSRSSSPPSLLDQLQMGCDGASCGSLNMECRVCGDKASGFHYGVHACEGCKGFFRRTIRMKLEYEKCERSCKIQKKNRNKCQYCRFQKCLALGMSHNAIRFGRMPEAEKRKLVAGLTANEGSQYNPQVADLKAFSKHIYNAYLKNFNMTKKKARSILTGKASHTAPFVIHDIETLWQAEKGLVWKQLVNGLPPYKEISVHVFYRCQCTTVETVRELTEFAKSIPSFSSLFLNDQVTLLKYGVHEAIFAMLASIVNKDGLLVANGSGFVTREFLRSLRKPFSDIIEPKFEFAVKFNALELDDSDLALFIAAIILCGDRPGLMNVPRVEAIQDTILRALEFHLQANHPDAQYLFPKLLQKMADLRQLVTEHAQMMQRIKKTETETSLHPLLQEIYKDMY
Procedure, shortened: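 A PPARd-bla HEK293H line with beta-lactamase under an Upstream Activator Sequence is treated with compounds at 37 C. Substrate loading for 2 h at room temperature precedes the fluorescence measurement.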

[2] = qHTS assay to identify small molecule agonists of the farnesoid-X-receptor (FXR) signaling pathway - cell viability counter screen (AID 743218); note: nearly all actives have a fitted effect of over 45% in size
Procedure, shortened: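 FXR-UAS-bla HEK 293T cells, plated 5 h at 37 C, were exposed to compounds for 16 h at 37 C. CellTiter-Glo was then added to the same wells as the bla readout; luminescence read after 30 min at room temperature.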

[3] = qHTS assay to identify small molecule antagonists of the farnesoid-X-receptor (FXR) signaling pathway - cell viability counter screen (AID 743221; active = well fitted cell-killing curve with a large enough effect in the repeat runs, not every such curve was filed as active; note: nearly all actives have a fitted effect of over 50% in size)
Procedure, shortened: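 After a 5 h settling period, FXR-bla HEK 293T cells receive compound and chenodeoxycholic acid (50 uM final) and incubate 16 h at 37 C; CellTiter-Glo luminescence, read after 30 min at room temperature, reports cell viability.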

[4] = molecular target: Vitamin D3 receptor (Homo sapiens) (UniProt P11473); test: qHTS assay to identify small molecule agonists of the vitamin D receptor (VDR) signaling pathway (AID 743222; calls by dose curve)
Vitamin D3 receptor (Homo sapiens), sequence (P11473 whole entry, looked up): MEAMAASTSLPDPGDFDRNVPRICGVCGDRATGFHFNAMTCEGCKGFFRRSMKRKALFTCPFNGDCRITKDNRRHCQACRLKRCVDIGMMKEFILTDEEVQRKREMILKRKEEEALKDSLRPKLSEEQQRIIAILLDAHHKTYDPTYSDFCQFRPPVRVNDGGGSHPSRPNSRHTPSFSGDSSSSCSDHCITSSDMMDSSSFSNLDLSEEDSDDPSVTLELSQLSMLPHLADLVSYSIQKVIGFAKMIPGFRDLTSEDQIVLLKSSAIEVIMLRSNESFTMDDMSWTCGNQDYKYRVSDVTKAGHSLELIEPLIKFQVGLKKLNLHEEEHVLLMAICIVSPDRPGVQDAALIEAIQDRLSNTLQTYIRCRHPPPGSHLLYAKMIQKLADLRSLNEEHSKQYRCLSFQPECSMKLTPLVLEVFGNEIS
Procedure, shortened: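 VDR-bla cells were plated 4 h at 37C/5% CO2, then exposed to compounds in DMSO for 16 h. After LiveBLAzer B/G FRET substrate addition and 2 h at room temperature, beta-lactamase reporter fluorescence was read.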

[5] = qHTS assay to identify small molecule agonists of the NFkB signaling pathway - cell viability counter screen (AID 1159515; calls by dose curve; note: series mostly up to about 61 µM; nearly all actives have a fitted effect of over 55% in size)
Procedure, shortened: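 NFkB-bla ME-180 cells, 2,000/well, were plated overnight at 37 C, 5% CO2, then exposed to compounds in DMSO for 5 hr. After the bla FRET read, CellTiter-Glo was added to the same wells; luminescence was read after 30 min at room temperature.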

[6] = qHTS assay to identify small molecule agonists of the endoplasmic reticulum stress response signaling pathway (AID 1159516; active = well fitted activation curve with a large enough effect in the signal ratio in the repeat runs, not every such curve was filed as active; the % refers to the signal ratio)
Procedure, shortened: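 CellSensor ESRE-bla HeLa cells, carrying a beta-lactamase reporter driven by the ER stress response element, were plated overnight and exposed to compounds for 5 hr at 37 C. Reporter activity was read as FRET substrate fluorescence after 2 hr at room temperature.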

[7] = qHTS assay to identify small molecule antagonists of the retinoid-related orphan receptor gamma (ROR-gamma) signaling pathway - cell viability counter screen (AID 1159520); note: nearly all actives have a fitted effect of over 50% in size
Procedure, shortened: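 Tet-on ROR gamma CHO cells (1,000/well) were plated 4 hr, given compounds in DMSO for 2 hr at 37 C, then induced with 1 uM final doxycycline for 16 hr. Viability was read as ATP by CellTiter-Glo luminescence after 30 min.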

[8] = molecular target: Nuclear receptor ROR-gamma (Homo sapiens) (UniProt P51449); test: qHTS assay to identify small molecule antagonists of the retinoid-related orphan receptor gamma (ROR-gamma) signaling pathway (AID 1159521; note: nearly all actives have a fitted effect of over 50% in size; note: potency is the fitted concentration of half-maximal effect)
Procedure, shortened: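 Decreased RORE-driven luciferase luminescence indicates antagonism. Tet-on RORγ CHO cells received compound, then 1 uM final doxycycline 2 h later; signal read after 16 h incubation.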

[9] = qHTS assay to identify small molecule agonists of the AP-1 signaling pathway - cell viability counter screen (AID 1159525; calls by dose curve; note: nearly all actives have a fitted effect of over 55% in size)
Procedure, shortened: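 ME-180 AP-1-bla, 2500 cells/well, Opti-MEM + 0.5% dialyzed FBS; overnight 37 °C; cpd 15-pt titration, 5 h 37 °C; CellTiter-Glo 30 min RT; luminescence read; normalised to TOAB and DMSO controls.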

[10] = qHTS assay to identify small molecule agonists of the AP-1 signaling pathway (AID 1159526; calls by dose curve)
[11] = molecular target: Retinoic acid receptor RXR-alpha (Homo sapiens) (UniProt P19793); test: qHTS assay to identify small molecule agonists of the RXR signaling pathway (AID 1159527; calls by dose curve; note: nearly all actives have a fitted effect of over 35% in size)
Retinoic acid receptor RXR-alpha (Homo sapiens), sequence (P19793 whole entry, looked up): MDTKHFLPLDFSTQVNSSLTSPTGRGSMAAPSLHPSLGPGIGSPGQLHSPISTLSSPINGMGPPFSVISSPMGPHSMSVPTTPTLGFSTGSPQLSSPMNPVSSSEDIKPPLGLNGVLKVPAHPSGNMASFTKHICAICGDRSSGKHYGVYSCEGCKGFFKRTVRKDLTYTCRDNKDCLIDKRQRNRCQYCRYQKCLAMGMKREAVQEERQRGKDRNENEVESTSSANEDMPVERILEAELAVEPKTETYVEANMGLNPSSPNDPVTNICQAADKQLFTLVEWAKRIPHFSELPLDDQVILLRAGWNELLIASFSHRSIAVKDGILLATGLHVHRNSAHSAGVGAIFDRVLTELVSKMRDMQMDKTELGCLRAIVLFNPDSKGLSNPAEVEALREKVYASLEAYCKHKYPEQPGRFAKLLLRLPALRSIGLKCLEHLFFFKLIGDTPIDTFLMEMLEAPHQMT
Procedure, shortened: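 16 hr incubation of compound-treated RXR-alpha-UAS-bla HEK 293T cells (2% charcoal-stripped FBS, 37 C) preceded a 2 hr room-temperature LiveBLAzer FRET substrate step and blue/green fluorescence measurement.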

[12] = qHTS assay to identify small molecule agonists of the peroxisome proliferator-activated receptor delta (PPARd) signaling pathway - cell viability counter screen (AID 743211); note: nearly all actives have a fitted effect of over 55% in size
Procedure, shortened: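 qHTS cell viability: PPARd-bla HEK293H; 17 h cpd, 37C; CellTiter-Glo, luminescence at 30 min RT.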

[13] = qHTS assay to identify small molecule antagonists of the peroxisome proliferator-activated receptor delta (PPARd) signaling pathway - cell viability counter screen (AID 743213); note: nearly all actives have a fitted effect of over 50% in size
Procedure, shortened: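 In this counter screen, HEK293H cells carrying a UAS-beta-lactamase reporter are co-treated with test compounds and 300 nM L165041 (final) for 17 h at 37 C; cell viability is quantified by CellTiter-Glo luminescence.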

[14] = qHTS assay to identify small molecule agonists of the vitamin D receptor (VDR) signaling pathway - cell viability counter screen (AID 743224)
Procedure, shortened: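 VDR-bla cells were preincubated 4 h at 37C/5% CO2, then exposed to compounds for 16 h. After the 2 h room-temperature bla FRET read, CellTiter-Glo was added to the same wells and luminescence read after 30 min.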

[15] = qHTS assay to identify small molecule antagonists of the vitamin D receptor (VDR) signaling pathway - cell viability counter screen (AID 743225); note: nearly all actives have a fitted effect of over 50% in size
Procedure, shortened: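 Parallel cytotoxicity test: VDR-UAS-bla HEK 293T, 3 nM (final) 1-alpha,25-dihydroxyvitamin D3 with test compound, 16 h, 37C. Endpoint is CellTiter-Glo luminescence in the same wells.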

[16] = molecular target: Peroxisome proliferator-activated receptor delta (Homo sapiens) (UniProt Q03181); test: qHTS assay to identify small molecule antagonists of the peroxisome proliferator-activated receptor delta (PPARd) signaling pathway (AID 743215; active = well fitted inhibition curve with a large enough effect in the signal ratio in the repeat runs, not every such curve was filed as active; the % refers to the signal ratio;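 note: cells stimulated with agonist L165041 at 300 nM final during compound exposure; series mostly up to about 62 µM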)
Procedure, shortened: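 PPARd UAS-bla HEK293H cells were pre-incubated 5 h at 37 C, then given test compounds in DMSO plus agonist L165041 (300 nM final). After 17 h at 37 C, beta-lactamase FRET substrate was added; fluorescence read after 2 h at room temperature.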

[17] = molecular target: Bile acid receptor (Homo sapiens) (UniProt Q96RI1); test: qHTS assay to identify small molecule antagonists of the farnesoid-X-receptor (FXR) signaling pathway (AID 743217; active = well fitted inhibition curve with a large enough effect in the signal ratio in the repeat runs, not every such curve was filed as active; the % refers to the signal ratio)
Bile acid receptor (Homo sapiens), sequence (Q96RI1 whole entry, looked up): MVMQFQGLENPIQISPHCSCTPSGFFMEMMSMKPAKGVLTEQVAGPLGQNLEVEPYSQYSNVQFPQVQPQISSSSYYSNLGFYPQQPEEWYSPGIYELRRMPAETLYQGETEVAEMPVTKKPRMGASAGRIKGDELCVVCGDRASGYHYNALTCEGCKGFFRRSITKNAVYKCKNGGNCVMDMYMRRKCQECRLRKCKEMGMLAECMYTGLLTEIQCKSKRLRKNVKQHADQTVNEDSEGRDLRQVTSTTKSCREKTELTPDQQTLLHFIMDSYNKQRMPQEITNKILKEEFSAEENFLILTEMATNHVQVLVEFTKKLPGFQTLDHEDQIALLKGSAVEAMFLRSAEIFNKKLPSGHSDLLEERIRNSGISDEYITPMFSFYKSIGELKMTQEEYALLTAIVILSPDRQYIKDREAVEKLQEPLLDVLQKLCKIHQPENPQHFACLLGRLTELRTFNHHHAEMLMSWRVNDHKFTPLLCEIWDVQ
Procedure, shortened: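 FXR-UAS-bla HEK 293T cells pre-incubated 5 h at 37 °C, then exposed to compounds with chenodeoxycholic acid (50 uM final) for 16 h at 37 °C. Beta-lactamase reporter read by LiveBLAzer B/G FRET substrate fluorescence after 2 h at room temperature.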

[18] = molecular target: Bile acid receptor (Homo sapiens) (UniProt Q96RI1); test: qHTS assay to identify small molecule agonists of the farnesoid-X-receptor (FXR) signaling pathway (AID 743220; active = well fitted activation curve with a large enough effect in the signal ratio in the repeat runs, not every such curve was filed as active; the % refers to the signal ratio)
Procedure, shortened: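 Beta-lactamase reporter under UAS control in GeneBLAzer FXR HEK 293T cells (5000/well) measured with LiveBLAzer FRET substrate after 2 h at room temperature. Compound exposure lasted 16 h at 37C.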

[19] = molecular target: Vitamin D3 receptor (Homo sapiens) (UniProt P11473); test: qHTS assay to identify small molecule antagonists of the vitamin D receptor (VDR) signaling pathway (AID 743223; active = well fitted inhibition curve with a large enough effect in the signal ratio in the repeat runs, not every such curve was filed as active; the % refers to the signal ratio)
Procedure, shortened: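 Reporter line VDR-bla; stimulus 1alpha,25-(OH)2 vitamin D3, 3 nM final; compound co-addition, 16 h 37C/5% CO2; LiveBLAzer B/G substrate 2 h RT; fluorescence intensity.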

SMILES | Potency [1] | Potency [2] | Potency [3] | Potency [4] | Potency [5] | Potency [6] | Potency [7] | Potency [8] | Potency [9] | Potency [10] | Potency [11] | Potency [12] | Potency [13] | Potency [14] | Potency [15] | Potency [16] | Potency [17] | Potency [18] | Potency [19]
Cc1cc(-c2ccc(N=Nc3cc(S(=O)(=O)O)c4ccccc4c3N)c(C)c2)ccc1N=Nc1cc(S(=O)(=O)O)c2ccccc2c1N | inactive | inactive | inactive | inactive | inactive | inactive | inactive | 30.8 µM (active) | inactive | inactive | inactive | – | – | – | – | – | – | – | –
Clc1ccnc(Cl)n1 | – | inactive | inactive | inactive | inactive | inactive | inactive | inactive | inactive | inactive | inactive | inactive | inactive | inactive | inactive | – | – | – | –
CC1(C)CC(O)CC(C)(C)N1 | – | inactive | inactive | inactive | inactive | inactive | inactive | inactive | inactive | inactive | inactive | inactive | inactive | inactive | inactive | inactive | – | – | –
OC[C@H]1O[C@H](O[C@H]2O[C@H](CO)[C@@H](O)[C@H](O)[C@H]2O)[C@H](O)[C@@H](O)[C@@H]1O | – | inactive | inactive | inactive | inactive | inactive | inactive | inactive | inactive | inactive | – | inactive | inactive | inactive | inactive | – | inactive | inactive | –
Cc1c(F)c(N2CCNC(C)C2)cc2c1c(=O)c(C(=O)O)cn2C1CC1 (stereo not drawn) | inactive | inactive | inactive | inactive | inactive | inactive | inactive | inactive | inactive | inactive | – | inactive | inactive | – | inactive | inactive | – | – | inactive
COc1cccc(OC)c1C(=O)O | – | inactive | inactive | inactive | inactive | inactive | inactive | – | inactive | inactive | inactive | inactive | inactive | inactive | inactive | – | – | – | –
CCN1C(=O)c2ccccc2C1Nc1ccc(OCCN2CCCCC2)cc1 (stereo not drawn) | inactive | inactive | inactive | inactive | inactive | inactive | inactive | – | inactive | inactive | inactive | inactive | inactive | inactive | inactive | – | inactive | inactive | inactive
C=CC(C)(CCC=C(C)C)OC=O (stereo not drawn) | inactive | inactive | inactive | inactive | inactive | inactive | inactive | inactive | inactive | inactive | inactive | inactive | – | inactive | – | inactive | – | – | –
CN(C)C(=O)COC(=O)Cc1ccc(OC(=O)c2ccc(N=C(N)N)cc2)cc1 | – | inactive | inactive | – | inactive | inactive | inactive | – | inactive | inactive | inactive | inactive | inactive | inactive | inactive | – | inactive | inactive | –
